The values below come from PMC7862700, “An all-to-all approach to the identification of sequence-specific readers for epigenetic DNA modifications on cytosine”.

Assay in all cases: DAPPL (digital affinity profiling via proximity ligation, sequencing); 10 mM Tris-HCl pH 7.5, 50 mM NaCl, 1 mM DTT, 4% glycerol, room temperature, 30 min; GST-TFs on glutathione beads, 16-mer random dsDNA library, 0.1% formaldehyde crosslink after washing; high values mean tight binding
The target in one assay is T1, FLI1 (Homo sapiens, UniProt Q01543 1-452).
T1 sequence: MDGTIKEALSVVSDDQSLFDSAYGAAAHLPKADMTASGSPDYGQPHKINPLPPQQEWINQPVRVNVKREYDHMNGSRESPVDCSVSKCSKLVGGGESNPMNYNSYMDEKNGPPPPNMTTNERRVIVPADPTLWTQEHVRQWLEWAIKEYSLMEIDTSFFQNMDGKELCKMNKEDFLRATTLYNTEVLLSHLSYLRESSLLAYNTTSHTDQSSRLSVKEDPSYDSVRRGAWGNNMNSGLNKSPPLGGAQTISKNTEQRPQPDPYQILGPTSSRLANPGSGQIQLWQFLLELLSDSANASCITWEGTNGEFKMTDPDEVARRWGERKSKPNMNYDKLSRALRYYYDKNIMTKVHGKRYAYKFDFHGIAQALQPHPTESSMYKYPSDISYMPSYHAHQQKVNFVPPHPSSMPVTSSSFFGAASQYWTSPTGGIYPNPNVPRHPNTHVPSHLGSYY
Particulars: protein: recombinant; tags: N-terminal GST; dsDNA, one strand shown. In outline: (§1)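 Human transcription factors fused to GST were expressed in yeast, captured on glutathione beads, given DNA barcodes and pooled with a GST-only negative control. Pools were incubated with 200 nmole of a 16-mer random double-stranded DNA library in Tris/NaCl/DTT/glycerol buffer at room temperature for 30 min. They were then washed, crosslinked with 0.1% formaldehyde, proximity-ligated (BsaI/T4 ligase, 1 h, 37 °C), PCR-amplified and sequenced on an Illumina NextSeq500. Binding signal is each 6-mer's read frequency for a factor divided by its frequency for the GST control.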

For another assay, the target named is T2, GABPA (Homo sapiens, UniProt Q06546 1-454).
T2 sequence: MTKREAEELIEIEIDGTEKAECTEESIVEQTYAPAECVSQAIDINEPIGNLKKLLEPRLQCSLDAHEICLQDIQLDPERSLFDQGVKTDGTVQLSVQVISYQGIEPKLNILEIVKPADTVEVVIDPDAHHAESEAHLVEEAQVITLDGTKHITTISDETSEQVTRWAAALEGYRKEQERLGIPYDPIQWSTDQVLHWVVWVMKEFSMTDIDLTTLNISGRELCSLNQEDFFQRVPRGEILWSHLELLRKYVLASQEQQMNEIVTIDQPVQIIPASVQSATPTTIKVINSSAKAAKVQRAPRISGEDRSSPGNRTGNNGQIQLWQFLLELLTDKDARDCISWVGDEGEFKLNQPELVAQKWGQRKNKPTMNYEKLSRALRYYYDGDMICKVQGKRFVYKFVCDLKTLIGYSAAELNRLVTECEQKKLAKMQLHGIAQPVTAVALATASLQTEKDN
Conditions: protein: recombinant; tags: N-terminal GST; dsDNA, one strand shown. Put shortly: as §1

Another assay addresses T3, ERG (Homo sapiens, UniProt P11308 1-479).
T3 sequence: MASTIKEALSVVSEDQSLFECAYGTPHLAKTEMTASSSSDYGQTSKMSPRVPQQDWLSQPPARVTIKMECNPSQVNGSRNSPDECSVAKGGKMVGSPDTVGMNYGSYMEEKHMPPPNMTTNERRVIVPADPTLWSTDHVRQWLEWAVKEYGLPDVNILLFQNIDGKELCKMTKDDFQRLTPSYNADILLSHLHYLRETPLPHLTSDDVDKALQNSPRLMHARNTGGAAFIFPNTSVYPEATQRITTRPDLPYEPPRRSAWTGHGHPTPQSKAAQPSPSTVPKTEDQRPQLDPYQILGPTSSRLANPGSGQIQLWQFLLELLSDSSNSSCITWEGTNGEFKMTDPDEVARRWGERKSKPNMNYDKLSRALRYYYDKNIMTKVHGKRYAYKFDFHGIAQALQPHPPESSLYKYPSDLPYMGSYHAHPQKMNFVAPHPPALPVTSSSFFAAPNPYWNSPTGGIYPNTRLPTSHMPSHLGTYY
Conditions: protein: recombinant; tags: N-terminal GST; dsDNA, one strand shown. Put shortly: as §1

A further assay concerns the target ELF1 (Homo sapiens, UniProt P32519 1-619). Conditions: protein: recombinant; tags: N-terminal GST; dsDNA, one strand shown. Put shortly:
as §1

The next assay addresses SPIB (Homo sapiens, UniProt Q01892 1-262). Conditions: protein: recombinant; tags: N-terminal GST; dsDNA, one strand shown. Put shortly:
as §1

The next assay concerns the target T4, ELK3 (Homo sapiens, UniProt P41970 1-407).
T4 sequence: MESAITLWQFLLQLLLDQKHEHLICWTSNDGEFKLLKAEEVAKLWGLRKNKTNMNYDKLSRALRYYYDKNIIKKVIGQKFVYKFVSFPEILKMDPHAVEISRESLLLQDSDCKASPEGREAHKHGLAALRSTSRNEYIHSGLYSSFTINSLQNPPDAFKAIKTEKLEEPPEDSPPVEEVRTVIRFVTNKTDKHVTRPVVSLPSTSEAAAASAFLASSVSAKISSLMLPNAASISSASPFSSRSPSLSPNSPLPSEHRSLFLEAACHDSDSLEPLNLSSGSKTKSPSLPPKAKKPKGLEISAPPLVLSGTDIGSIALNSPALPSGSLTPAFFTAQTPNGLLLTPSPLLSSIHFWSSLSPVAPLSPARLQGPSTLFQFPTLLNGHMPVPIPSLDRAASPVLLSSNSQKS
Conditions: protein: recombinant; tags: N-terminal GST; dsDNA, one strand shown. Put shortly:
as §1

The next assay addresses HSF1 (Homo sapiens, UniProt Q00613 1-529). Particulars: protein: recombinant; tags: N-terminal GST; chain copies: 3; dsDNA, one strand shown. Put shortly: as §1
For the next assay, the target named is T5, ETV2 (Homo sapiens, UniProt O00321 1-342).
T5 sequence: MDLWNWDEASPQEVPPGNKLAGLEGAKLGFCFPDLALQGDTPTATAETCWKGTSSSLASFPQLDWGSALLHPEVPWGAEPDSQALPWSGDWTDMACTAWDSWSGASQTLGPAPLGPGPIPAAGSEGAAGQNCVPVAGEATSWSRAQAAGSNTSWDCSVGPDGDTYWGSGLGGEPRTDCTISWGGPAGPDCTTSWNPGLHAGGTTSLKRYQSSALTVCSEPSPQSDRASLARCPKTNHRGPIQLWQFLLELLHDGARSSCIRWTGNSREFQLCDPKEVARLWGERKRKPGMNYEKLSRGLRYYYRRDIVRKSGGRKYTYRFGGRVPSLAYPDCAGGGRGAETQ
Conditions: protein: recombinant; tags: N-terminal GST; dsDNA, one strand shown. In outline:
as §1

In a further assay the target is T6, ELF3 (Homo sapiens, UniProt P78545 1-371).
T6 sequence: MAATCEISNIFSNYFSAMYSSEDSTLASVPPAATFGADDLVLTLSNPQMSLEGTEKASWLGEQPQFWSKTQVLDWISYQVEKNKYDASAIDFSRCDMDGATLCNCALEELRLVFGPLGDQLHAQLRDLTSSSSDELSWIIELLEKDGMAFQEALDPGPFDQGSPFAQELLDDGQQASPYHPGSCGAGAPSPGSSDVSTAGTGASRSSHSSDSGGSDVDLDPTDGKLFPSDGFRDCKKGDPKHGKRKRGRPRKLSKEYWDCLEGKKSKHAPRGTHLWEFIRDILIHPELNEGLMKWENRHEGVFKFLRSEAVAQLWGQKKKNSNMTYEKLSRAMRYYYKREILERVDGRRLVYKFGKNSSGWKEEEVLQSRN
Particulars: protein: recombinant; tags: N-terminal GST; dsDNA, one strand shown. In outline: as §1

A further assay addresses ETV1 (Homo sapiens, UniProt P50549 1-477). Conditions: protein: recombinant; tags: N-terminal GST; dsDNA, one strand shown. In outline: as §1
The target in another assay is T7, ERF (Homo sapiens, UniProt P50548 1-548).
T7 sequence: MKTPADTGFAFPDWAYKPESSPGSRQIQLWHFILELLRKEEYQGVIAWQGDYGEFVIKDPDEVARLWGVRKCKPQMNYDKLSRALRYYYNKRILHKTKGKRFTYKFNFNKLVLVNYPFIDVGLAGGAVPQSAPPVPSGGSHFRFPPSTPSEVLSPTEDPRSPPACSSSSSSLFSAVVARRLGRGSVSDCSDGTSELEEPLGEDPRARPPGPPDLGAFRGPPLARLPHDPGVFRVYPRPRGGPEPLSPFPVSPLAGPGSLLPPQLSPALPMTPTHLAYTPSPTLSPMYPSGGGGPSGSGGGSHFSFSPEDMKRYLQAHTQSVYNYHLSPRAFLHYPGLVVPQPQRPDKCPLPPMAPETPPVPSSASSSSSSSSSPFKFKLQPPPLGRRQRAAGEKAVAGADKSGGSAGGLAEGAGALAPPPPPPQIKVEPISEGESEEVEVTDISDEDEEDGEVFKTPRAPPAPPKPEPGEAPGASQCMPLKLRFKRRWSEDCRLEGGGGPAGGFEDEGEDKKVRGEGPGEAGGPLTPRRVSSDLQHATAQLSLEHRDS
Conditions: protein: recombinant; tags: N-terminal GST; dsDNA, one strand shown. Put shortly: as §1

The target in the next assay is T8, ETV3L (Homo sapiens, UniProt Q6ZN32 1-361).
T8 sequence: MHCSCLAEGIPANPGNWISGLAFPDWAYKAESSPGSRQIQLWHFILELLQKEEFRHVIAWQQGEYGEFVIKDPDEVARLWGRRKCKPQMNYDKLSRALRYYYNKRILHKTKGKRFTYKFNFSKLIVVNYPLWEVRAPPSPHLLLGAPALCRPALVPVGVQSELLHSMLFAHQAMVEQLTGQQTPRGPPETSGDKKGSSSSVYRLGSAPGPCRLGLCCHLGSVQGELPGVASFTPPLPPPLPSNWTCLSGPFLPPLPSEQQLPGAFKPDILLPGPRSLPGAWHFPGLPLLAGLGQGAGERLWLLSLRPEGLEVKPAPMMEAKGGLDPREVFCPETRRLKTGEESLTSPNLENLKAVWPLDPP
Particulars: protein: recombinant; tags: N-terminal GST; dsDNA, one strand shown. Put shortly:
as §1

A further assay has as its target T9, ETV3 (Homo sapiens, UniProt P41162-2 1-143).
T9 sequence: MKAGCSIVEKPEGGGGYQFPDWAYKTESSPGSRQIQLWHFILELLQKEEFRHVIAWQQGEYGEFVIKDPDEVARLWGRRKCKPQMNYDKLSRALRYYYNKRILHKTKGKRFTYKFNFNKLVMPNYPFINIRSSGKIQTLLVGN
Conditions: protein: recombinant; tags: N-terminal GST; dsDNA, one strand shown. In outline:
as §1

Another assay has as its target ETV6 (Homo sapiens, UniProt P41212 1-452). Particulars: protein: recombinant; tags: N-terminal GST; dsDNA, one strand shown. Put shortly:
as §1

SPIB, sequence (Q01892 whole entry): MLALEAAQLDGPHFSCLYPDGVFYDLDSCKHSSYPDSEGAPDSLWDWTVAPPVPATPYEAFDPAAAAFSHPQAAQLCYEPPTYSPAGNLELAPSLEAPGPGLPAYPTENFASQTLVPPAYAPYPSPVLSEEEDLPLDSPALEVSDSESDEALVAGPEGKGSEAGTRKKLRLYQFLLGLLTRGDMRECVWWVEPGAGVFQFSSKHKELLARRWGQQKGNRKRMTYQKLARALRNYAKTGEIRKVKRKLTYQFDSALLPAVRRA
HSF1, sequence (Q00613 whole entry): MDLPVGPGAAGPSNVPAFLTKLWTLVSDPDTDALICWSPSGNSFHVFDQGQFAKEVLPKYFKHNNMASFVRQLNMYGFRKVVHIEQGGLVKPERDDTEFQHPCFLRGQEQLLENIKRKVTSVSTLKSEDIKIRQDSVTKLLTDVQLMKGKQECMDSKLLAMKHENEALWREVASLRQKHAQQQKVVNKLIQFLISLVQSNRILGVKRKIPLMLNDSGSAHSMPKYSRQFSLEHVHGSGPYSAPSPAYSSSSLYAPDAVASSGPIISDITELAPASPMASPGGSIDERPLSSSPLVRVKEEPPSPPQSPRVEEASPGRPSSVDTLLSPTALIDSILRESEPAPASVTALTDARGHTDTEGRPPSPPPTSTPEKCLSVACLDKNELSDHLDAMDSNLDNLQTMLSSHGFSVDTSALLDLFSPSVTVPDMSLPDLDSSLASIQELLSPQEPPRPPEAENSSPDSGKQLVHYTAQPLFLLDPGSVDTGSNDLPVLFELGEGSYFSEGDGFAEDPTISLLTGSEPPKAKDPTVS
ELF1, sequence (P32519 whole entry): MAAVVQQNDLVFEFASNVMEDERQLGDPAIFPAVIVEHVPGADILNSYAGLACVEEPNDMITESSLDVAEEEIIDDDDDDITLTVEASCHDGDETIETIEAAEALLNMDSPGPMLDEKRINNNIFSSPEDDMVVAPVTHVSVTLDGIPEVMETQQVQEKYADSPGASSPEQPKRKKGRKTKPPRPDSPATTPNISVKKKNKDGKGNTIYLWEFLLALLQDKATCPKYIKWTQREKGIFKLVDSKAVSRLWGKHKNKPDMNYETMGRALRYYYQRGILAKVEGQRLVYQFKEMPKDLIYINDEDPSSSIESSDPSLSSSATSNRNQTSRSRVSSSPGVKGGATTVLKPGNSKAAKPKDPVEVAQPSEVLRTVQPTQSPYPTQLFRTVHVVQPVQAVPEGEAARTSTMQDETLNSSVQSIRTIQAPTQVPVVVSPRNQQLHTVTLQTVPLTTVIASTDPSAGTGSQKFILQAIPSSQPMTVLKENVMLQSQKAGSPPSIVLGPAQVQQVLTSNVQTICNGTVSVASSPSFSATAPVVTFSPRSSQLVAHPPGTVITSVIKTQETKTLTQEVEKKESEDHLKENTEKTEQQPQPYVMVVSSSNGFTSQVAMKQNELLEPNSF
ETV6, sequence (P41212 whole entry): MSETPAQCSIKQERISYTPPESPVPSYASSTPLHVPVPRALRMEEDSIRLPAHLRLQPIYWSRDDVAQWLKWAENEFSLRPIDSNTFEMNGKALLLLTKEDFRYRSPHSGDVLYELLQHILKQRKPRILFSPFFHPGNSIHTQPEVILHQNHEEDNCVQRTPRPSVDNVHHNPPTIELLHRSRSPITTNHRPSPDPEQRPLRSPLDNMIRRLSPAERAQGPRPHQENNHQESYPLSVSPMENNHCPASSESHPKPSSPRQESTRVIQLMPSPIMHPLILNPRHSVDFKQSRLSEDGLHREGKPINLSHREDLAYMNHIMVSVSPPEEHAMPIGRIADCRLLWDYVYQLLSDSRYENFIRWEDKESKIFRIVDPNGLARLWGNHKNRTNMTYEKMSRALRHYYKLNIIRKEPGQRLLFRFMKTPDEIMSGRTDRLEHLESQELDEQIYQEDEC
ETV1, sequence (P50549 whole entry): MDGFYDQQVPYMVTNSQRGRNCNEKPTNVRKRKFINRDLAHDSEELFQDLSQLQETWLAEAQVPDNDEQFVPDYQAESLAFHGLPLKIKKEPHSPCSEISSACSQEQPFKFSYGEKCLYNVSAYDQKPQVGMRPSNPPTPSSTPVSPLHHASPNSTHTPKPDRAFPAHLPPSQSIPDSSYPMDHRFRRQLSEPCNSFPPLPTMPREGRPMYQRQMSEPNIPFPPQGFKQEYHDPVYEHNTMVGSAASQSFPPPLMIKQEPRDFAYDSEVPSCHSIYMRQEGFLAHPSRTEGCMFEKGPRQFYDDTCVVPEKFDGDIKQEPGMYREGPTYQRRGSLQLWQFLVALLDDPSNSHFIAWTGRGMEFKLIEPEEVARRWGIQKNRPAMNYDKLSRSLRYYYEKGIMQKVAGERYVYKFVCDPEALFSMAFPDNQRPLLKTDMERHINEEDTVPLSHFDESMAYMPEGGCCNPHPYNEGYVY

For the sequence TCTGGA, the binding signal in the assay with FLI1 is 1.02 fold enrichment (6-mer frequency, TF over GST control); in the assay with GABPA, 1.05 fold enrichment (6-mer frequency, TF over GST control); with ERG it was 1.04 fold enrichment (6-mer frequency, TF over GST control); in the assay with ELF1, 1.01 fold enrichment (6-mer frequency, TF over GST control); in the assay with SPIB, 1.01 fold enrichment (6-mer frequency, TF over GST control); with ELK3, 1.2 fold enrichment (6-mer frequency, TF over GST control). Besides, the binding signal in the assay with HSF1 is 3.75 fold enrichment (6-mer frequency, TF over GST control); with ETV2, 1.15 fold enrichment (6-mer frequency, TF over GST control); in the assay with ELF3, 1.06 fold enrichment (6-mer frequency, TF over GST control); with ETV1 it was 1.2 fold enrichment (6-mer frequency, TF over GST control); with ERF it was 1.06 fold enrichment (6-mer frequency, TF over GST control); with ETV3L, 1.1 fold enrichment (6-mer frequency, TF over GST control). Besides, the binding signal with ETV3 is 1.05 fold enrichment (6-mer frequency, TF over GST control); with ETV6 it was 1.07 fold enrichment (6-mer frequency, TF over GST control).
